Only some compounds are listed: those with a hit (about 6.8% of all), similar ones and a draw of the others.
C diff HTS = C. difficile growth inhibition; Clostridium difficile clinical isolate growth, OD600, 24 h; hits give low values; growth activity, negative = inhibition, % at 16 µg/mL (by protocol); actives 0.25% (n = 86,000);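 active means mean growth activity at or below -80% and every replicate also at or below -80%; inconclusive means mean at or below -80% but some replicate above -80%; inactive means mean growth activity above -80%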;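 further: 0% = DMSO wells and -100% = levofloxacin 16 µg/mL wells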
Pf Dd2 inh = inhibitors of Plasmodium falciparum Dd2 growth; P. falciparum Dd2 growth, SYBR Green, 72 h; hits give low values; activity change, % at 10 µM; actives 2.3% (n = 94,000); AID 1159554; in the data active means activity change below about -80%; inconclusive means no clear call, values can overlap the other calls
T cruzi growth-1 = inhibitors of T. cruzi proliferation; T. cruzi beta-gal in NIH3T3, GalScreen luminescence, 90 h; actives 5.9% (n = 77,000); AID 624255; inhibition, % at 8.34 µM;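 active means mean inhibition above about 93%, with at least 55% of replicates each passing it, limit read from the data, passing the limit was not always enough; inconclusive means only one of those two conditions holds; inactive means neither condition holds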
T cruzi growth-2 = inhibitors of T. cruzi proliferation; shares compounds with T cruzi growth-1; T. cruzi beta-gal in NIH3T3, GalScreen luminescence, 90 h; inhibition, % at 8.35 µM; actives 72% (n = 5,600);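 active means mean replicate inhibition above about 95% and at least 55% of replicates individually reaching it, limit read from the data; inconclusive means only one of the two criteria is met; inactive means neither criterion is met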
T cruzi growth-3 = inhibitors of T. cruzi proliferation; actives 21% (n = 5,600); inhibition, % at 2.09 µM; T. cruzi beta-gal in NIH3T3, GalScreen luminescence, 90 h; shares compounds with T cruzi growth-1;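 active means mean inhibition above about 95%, with at least 55% of replicates also reaching it, limit read from the data; inconclusive means meets just one of the two conditions; inactive means meets neither condition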;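 further: plate controls were neutral control median for no effect and positive control median for full effect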
3T3 cytotox = kills mouse NIH/3T3 fibroblasts. actives 14% (n = 5,600). NIH/3T3 viability, CellTiter-Glo ATP luminescence, 90 h. AID 651742. cytotoxicity (signal decrease), % at 8.35 µM. shares compounds with T cruzi growth-1;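 active means mean signal decrease across replicates above about 35% based on untreated-well scatter, with enough replicates individually passing, limit read from the data; inconclusive means no rule stated though some were filed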;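 further: 0% = median of neutral control wells and 100% = median of positive control wells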
3T3 cytotox 2 = cytotoxicity in mouse NIH/3T3 fibroblasts | shares compounds with T cruzi growth-1 | NIH/3T3 viability, CellTiter-Glo ATP luminescence, 90 h | inhibition, % at 24.9 µM | AID 651744 | actives 56% (n = 5,600);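 active means mean loss of cell viability signal at or above a set limit, and enough replicates individually reaching it; inconclusive means meets only the mean limit or only the replicate share; inactive means meets neither condition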;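 further: 0% = median of neutral control wells and 100% = median of positive control wells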
The depositor's hits bear a star.

What do the screens show for `COc1ccccc1-c1ccc2c(c1)O[C@@H](CN(C)C(=O)c1ccncc1)[C@@H](C)CN([C@H](C)CO)S2(=O)=O`?
C diff HTS: 2; Pf Dd2 inh: -1; T cruzi growth-1: 105*; T cruzi growth-2: 94; T cruzi growth-3: 76; 3T3 cytotox: 4; 3T3 cytotox 2: inconclusive

How did O=S(=O)(Cc1ccccc1)N1CCCCN2[C@H](C1)[C@H](c1ccc(-c3ccccc3)cc1)[C@@H]2CO do in these assays?
C diff HTS: 5; Pf Dd2 inh: -43; T cruzi growth-1: 118*; T cruzi growth-2: 105*; T cruzi growth-3: 62; 3T3 cytotox: 28; 3T3 cytotox 2: 104*

What do the screens show for `C[C@@H]1CN([C@H](C)CO)C(=O)c2cc(C#Cc3ccc(F)cc3)cnc2O[C@@H]1CN(C)S(C)(=O)=O`?
C diff HTS: -2; Pf Dd2 inh: 6; T cruzi growth-1: -2

How did C[C@@H]1CN([C@@H](C)CO)C(=O)c2cc(/C=C/c3ccccc3)cnc2O[C@@H]1CN(C)Cc1ccccc1F do in these assays?
C diff HTS: 5; Pf Dd2 inh: -14; T cruzi growth-1: 108*; T cruzi growth-2: 114*; T cruzi growth-3: 80; 3T3 cytotox: 32; 3T3 cytotox 2: 56*

What do the screens show for `C[C@H]1CN([C@@H](C)CO)C(=O)c2c(c3ccccc3n2C)-c2ccccc2CO[C@H]1CN(C)Cc1cccc(C(F)(F)F)c1`?
C diff HTS: 12; Pf Dd2 inh: -75

Results for Cc1noc(C)c1NC(=O)Nc1ccc2c(c1)C(=O)N([C@H](C)CO)C[C@H](C)[C@H](CN(C)C(=O)Nc1cccc3ccccc13)OCCCC[C@@H](C)O2 ?
C diff HTS: 2; Pf Dd2 inh: -7; T cruzi growth-1: 14

Results for O=C(Nc1cccc(F)c1)N[C@H]1CC[C@H](CCNS(=O)(=O)c2cccc(Cl)c2)O[C@@H]1CO ?
Pf Dd2 inh: -32; T cruzi growth-1: 152*; T cruzi growth-2: 63; T cruzi growth-3: 15; 3T3 cytotox: -1; 3T3 cytotox 2: 18

How did C[C@H]1CN([C@@H](C)CO)C(=O)Cc2cc(NS(=O)(=O)c3ccccc3)ccc2O[C@H]1CN(C)C(=O)NC1CCCCC1 do in these assays?
C diff HTS: -3; Pf Dd2 inh: 20; T cruzi growth-1: -17

How did O=C(C[C@H]1C[C@H]2c3cc(NS(=O)(=O)c4ccc(F)cc4)ccc3O[C@H]2[C@H](CO)O1)NCc1cccc(F)c1 do in these assays?
C diff HTS: 1; Pf Dd2 inh: -57; T cruzi growth-1: 1

How did O=C(NC1CCCC1)N1CCCCN2[C@H](C1)[C@H](c1ccc(-c3cncnc3)cc1)[C@@H]2CO do in these assays?
C diff HTS: 0; Pf Dd2 inh: 9; T cruzi growth-1: inconclusive; T cruzi growth-2: 107*; T cruzi growth-3: -13; 3T3 cytotox: -22; 3T3 cytotox 2: -4

What do the screens show for `COc1ccc(CN(C)C[C@@H]2OCCCC[C@H](C)Oc3ccc(NC(=O)c4ccccc4)cc3C(=O)N([C@H](C)CO)C[C@@H]2C)cc1`?
C diff HTS: 2; Pf Dd2 inh: -36; T cruzi growth-1: 61

Results for C[C@@H]1CCCCO[C@H](CN(C)Cc2ccc(C(=O)O)cc2)[C@@H](C)CN([C@H](C)CO)C(=O)c2cc(NC(=O)C3CCCCC3)ccc2O1 ?
C diff HTS: -9; Pf Dd2 inh: 32; T cruzi growth-1: 0

How did COCC(=O)N1C[C@H](C)[C@@H](OC)CN(C)C(=O)c2ccc(NC(=O)c3ccc(OC)cc3)cc2OC[C@@H]1C do in these assays?
C diff HTS: -8; Pf Dd2 inh: 5

What do the screens show for `C[C@@H]1CCCCO[C@@H](CN(C)Cc2ccncc2)[C@H](C)CN([C@@H](C)CO)C(=O)c2cc(NC(=O)Nc3ccc(C(F)(F)F)cc3)ccc2O1`?
C diff HTS: 3; Pf Dd2 inh: -15; T cruzi growth-1: 86

Results for C[C@@H]1CCCCO[C@@H](CN(C)C(=O)Nc2ccccc2)[C@@H](C)CN([C@@H](C)CO)C(=O)c2cc(NS(=O)(=O)c3ccc(Cl)cc3)ccc2O1 ?
C diff HTS: 15; Pf Dd2 inh: -69; T cruzi growth-1: 118*; T cruzi growth-2: 104*; T cruzi growth-3: 40; 3T3 cytotox: -12; 3T3 cytotox 2: -5

How did CCCN(C)C[C@H]1OCCCC[C@H](C)Oc2ccc(NC(=O)C3CCCCC3)cc2C(=O)N([C@@H](C)CO)C[C@H]1C do in these assays?
C diff HTS: 0; Pf Dd2 inh: -61; T cruzi growth-1: 82

What do the screens show for `O=C(NC[C@@H]1[C@H](c2ccccc2)[C@H](CO)N1Cc1ccccn1)C1CC1`?
C diff HTS: 1; Pf Dd2 inh: 2; T cruzi growth-1: 25

How did COc1ccccc1-c1ccc2c(c1)O[C@@H](CN(C)CC1CCCC1)[C@H](C)CN([C@@H](C)CO)S2(=O)=O do in these assays?
C diff HTS: 14; Pf Dd2 inh: -62; T cruzi growth-1: 126*; T cruzi growth-2: 101*; T cruzi growth-3: 100*; 3T3 cytotox: 42*; 3T3 cytotox 2: 103*

Results for C[C@@H]1CCCCO[C@@H](CN(C)Cc2ccc(Cl)c(Cl)c2)[C@H](C)CN([C@@H](C)CO)C(=O)c2cc(NC(=O)Nc3ccccc3)ccc2O1 ?
C diff HTS: 3; Pf Dd2 inh: -72; T cruzi growth-1: 70

What do the screens show for `C[C@H](CO)N1C[C@H](C)[C@H](CN(C)Cc2ccc(C(=O)O)cc2)OCc2ccccc2-c2ccccc2C1=O`?
Pf Dd2 inh: -23; T cruzi growth-1: 42

What do the screens show for `COCC#Cc1ccc2c(c1)O[C@@H](CN(C)Cc1ccccc1)[C@H](C)CN([C@@H](C)CO)S2(=O)=O`?
C diff HTS: 6; Pf Dd2 inh: -70; T cruzi growth-1: 101*; T cruzi growth-2: 85; T cruzi growth-3: 64; 3T3 cytotox: 52*; 3T3 cytotox 2: 99*

Results for C[C@@H]1CCCCO[C@H](CN(C)C(=O)Nc2ccc(F)cc2)[C@H](C)CN([C@@H](C)CO)C(=O)c2cc(NC(=O)Nc3ccc(F)cc3)ccc2O1 ?
Pf Dd2 inh: -52

What do the screens show for `C[C@H]1CN([C@@H](C)CO)C(=O)c2cc(-c3ccccc3)cnc2O[C@H]1CN(C)C(=O)Cc1ccccn1`?
C diff HTS: -2; Pf Dd2 inh: -3; T cruzi growth-1: -23

Results for C[C@@H]1CN([C@H](C)CO)C(=O)c2cc(NC(=O)Nc3ccc4c(c3)OCO4)ccc2O[C@@H]1CN(C)CC1CCCCC1 ?
C diff HTS: 7; Pf Dd2 inh: 32; T cruzi growth-1: -23

From PubChem BioAssay
